PubChem BioAssay AID618 (Sanford-Burnham Center for Chemical Genomics, 2007)
Hit rate of the full screen: of about 87,000 compounds, about 540 (0.62%) were called active. The rule behind the calls is not given here. Shown is part of a subset that was picked to be rich in actives. Entries with a potency or affinity are not part of this list.

Assay: MT1-MMP gene expression reporter suppression – cell-based, luciferase reporter, luminescence (AID 618);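 note: actives suppress MT1-MMP promoter-driven transcription so potencies describe inhibitors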
Conditions: MT1-MMP promoter luciferase reporter cells

Row | Structure (SMILES) | outcome
1 | COc1cccc(-c2nnn(CCC(=O)O)n2)c1 | inactive
2 | CCOC(=O)Cn1cc(C(=O)OC)c2ccccc21 | inactive
3 | CCOc1ccc(C(=O)N2CCCC2)cc1OC | inactive
4 | Cc1cc(NCCCn2ccnc2)n2nc(C)c(-c3ccccc3)c2n1 | inactive
5 | O=C(Nc1nncs1)C1COc2ccccc2O1 (stereo unspecified) | inactive
6 | CCN(CC)S(=O)(=O)c1ccc(C2CNC(=O)C2)cc1 (stereo unspecified) | inactive
7 | Cn1c(=O)c2c(nc(NCc3cccnc3)n2Cc2cccc(C(F)(F)F)c2)n(C)c1=O | inactive
8 | O=C(CSc1nc2ccsc2c(=O)n1NC(=O)c1ccccc1)NCc1ccco1 | inactive
9 | O=C1COc2ccc(C(=O)COC(=O)Cn3cnc4ccccc43)cc2N1 | inactive
10 | c1ccc(-c2noc(-c3ccc4ccccc4c3)n2)nc1 | active
11 | COc1ccc(CCN(Cc2cc3cccc(C)c3[nH]c2=O)C(=O)NC2CCCCC2)cc1OC | inactive
12 | O=C(CSc1ccccc1)Nc1ccncc1 | inactive
13 | NS(=O)(=O)c1ccc(Nc2nc(-c3ccc4ccccc4c3)cs2)cc1 | inactive
14 | Cc1cc(C(=O)COC(=O)C2COc3ccccc3O2)c(C)n1CC1CCCO1 (stereo unspecified) | inactive
15 | O=C(COc1ccc(S(=O)(=O)NC2CCCCC2)cc1)NCC1CCCO1 (stereo unspecified) | inactive
16 | CCC(C)C1C(C#N)=C(N)Oc2n[nH]c(-c3ccccc3)c21 (stereo unspecified) | inactive
17 | O=C1CC(=C2c3ccccc3-c3ccccc32)C(=O)N1CCN1CCN(c2ccccc2)CC1 | inactive
18 | CC1=NC(=O)C(N=Nc2ccccc2)N1c1ccccc1 (stereo unspecified) | inactive
19 | COc1ccc(-c2nc3n(c2Br)CCC3)cc1 | inactive
20 | CCN1CCN(C(=O)c2ccc(Cl)c(S(=O)(=O)N3CCOCC3)c2)CC1 | inactive
21 | COc1cc(C(=O)Nc2nc3ccccc3[nH]2)cc(OC)c1OC | inactive

Row | Structure (SMILES) | outcome
22 | CCn1nc(C)c(NC(=O)CCCSc2nc(-c3ccco3)cc(C(F)(F)F)n2)c1C | inactive
23 | COCCn1c(C)cc(C2=NNC(=Nc3ccc(OC)cc3)SC2)c1C | inactive
24 | CN(C)CCCNC(=O)c1ccc(-c2ccccc2)cc1 | inactive
25 | COC(=O)c1ccc(Nc2nc(C)cc(C)n2)cc1 | inactive
26 | CCN(CC)c1ccc2cc(C(=O)Nc3ccccn3)c(=O)oc2c1 | inactive
27 | CC1CN/C(=C\C(=O)c2ccccc2)C(=O)N1 (stereo unspecified) | inactive
28 | Cc1nnc(SCC(=O)c2cc(C)n(C3CC3)c2C)s1 | inactive
29 | c1ccc(N2CCCCC2)c(NC2=NCCC2)c1 | inactive
30 | CN1CCC(NC(=O)c2cccs2)CC1 | inactive
31 | O=C(Nc1ccc(O)cc1)C1CCCO1 (stereo unspecified) | inactive
32 | Cc1onc(-c2ccccc2)c1C(=O)Nc1ccccc1N1CCOCC1 | inactive
33 | CCOc1cc(/C=N/n2cnnc2)c(Br)cc1O | active
34 | Nc1nonc1N1CCCCC1 | inactive
35 | CCCN(CCC)S(=O)(=O)c1cccc(C(=O)Nc2ccc3c(c2)OCO3)c1 | inactive
36 | COc1cccc(C=Nc2ccc3c(c2)OCCO3)c1O | inactive
37 | O=C(O)c1cccc(COc2ccccc2Cl)c1 | active
38 | Cc1ccc(/C=C/C(=O)c2ccccc2)cc1 | inactive
39 | CC(=O)Nc1cc2nn(-c3ccccc3)nc2cc1Cl | inactive
40 | Cc1cccc(NC(=O)CSc2nnc(-c3ccccc3C)o2)c1 | inactive
41 | CN(C)c1ccc(NC(=O)CN2CCN(CC(=O)Nc3ccc(F)cc3)CC2)cc1 | inactive
42 | CC1CC(C)(C)NC(=O)O1 (stereo unspecified) | inactive

Row | Structure (SMILES) | outcome
43 | O=C1c2ccccc2C(=O)c2c1oc(C(F)(F)F)c2C(=O)c1ccccc1 | inactive
44 | CCN1CCN(/C=N/c2nc3c(s2)CCCC3)CC1 | active
45 | O=C(Nc1ccc(-c2nc3ccccc3o2)cc1)C1CCCO1 (stereo unspecified) | active
46 | Oc1ccc(Nc2nc(-c3ccc(O)cc3)cs2)cc1 | inactive
47 | Cc1[nH]c2ccc(C(=O)O)cc2c1C | inactive
48 | CCOC(=O)c1ccc(CC(=O)c2oc3cc(O)ccc3c2C)o1 | inactive
49 | CCOc1ccccc1C(=O)N1CCN(c2cccc(Cl)c2)CC1 | active
50 | COc1ccc(NS(=O)(=O)c2cc(C(=O)O)ccc2C)cc1 | inactive
51 | Cc1ccc2nc(-c3cccnc3)oc2c1 | inactive
52 | CCOC(=O)c1ccc(N2C(=O)CC(N3CCC(C(N)=O)(N4CCCCC4)CC3)C2=O)cc1 (stereo unspecified) | inactive
53 | Cc1ccc(-c2nc3cc(NS(=O)(=O)c4ccc(C)cc4)ccc3o2)cc1 | inactive
54 | CC(C)CC(=O)Nc1ccc(-c2cn3ccsc3n2)cc1 | inactive
55 | CCOC(=O)C(C)Oc1cccc2c(=O)n(CC(=O)NCc3ccco3)ccc12 (stereo unspecified) | active
56 | CC1=CC(C)(C)N(C(=O)c2ccccc2)c2ccc(C)cc21 | inactive
57 | Cc1nn(C)cc1C1C2=C(CC(C)(C)CC2=O)OC2=C1C(=O)CC(C)(C)C2 | inactive
58 | COc1ccc(CN2CC(C(=O)NCc3cccc(OC)c3)CC2=O)cc1 (stereo unspecified) | inactive
59 | COc1ccc(-c2nc3c(n2O)CCCC3=O)cc1OC | inactive
60 | O=C(OCn1ncc(Br)c(Br)c1=O)c1ccc(F)cc1 | active
61 | C=CCn1c(C)cc(C(=O)CSc2n[nH]c(N)n2)c1C | inactive
